# Out of some 420,000 compounds screened, about 64,000 (15%) were called active. Inconclusive results (about 27%) are left out. Calls come from the whole dose curve; as a rule, active = well fitted inhibition curve with a large enough effect; inconclusive = small, poorly fitted or top-dose-only effect; inactive = flat fitted curve, though single readings scatter. Only a sample is shown. Square brackets hold non-standard residues; d marks the D form. Peptide text beside a SMILES is read from it. ξ: configuration not given here. Ac5c = NC1(C(=O)O)CCCC1; ξS = NC(CO)C(=O)O
# Test: qHTS for Inhibitors of human tyrosyl-DNA phosphodiesterase 1 (TDP1): qHTS in cells in absence of CPT; note: nearly all actives have a fitted effect of over 55% in size
# Conditions: DT40 Tdp1-/- hTDP1 cells, no CPT, ATP luminescence, 48 h; activity change, negative = growth inhibition: at 46.2 µM (top of the series)
# Outline: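 Readout: luminescence from CellTiter-Glo after 30 min in the dark at RT. Cells: DT40 Tdp1-/- with stable hTDP1, 400/well. Exposure: compounds alone, ≥48 hr, 37 °C.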
# % is set by controls: 0 for no effect and ±100 for the full control effect; potency is the fitted concentration of half-maximal effect.
SMILES,"activity change, negative = growth inhibition",Potency
Oc1ccc(/C=N/Nc2nc(-c3ccccc3F)nc3ccccc23)c(O)c1,–,7.31 µM (active)
CC(C)NC(=S)Nc1cccc2cnccc12,2.15% (inactive),–
C#CCN(C[C@@H]1[C@@H](OC(=O)NC2CC2)[C@@H](OC(=O)NC2CC2)Cn2c(=O)ccc(=O)n21)S(=O)(=O)c1ccc(C)cc1,–,14.6 µM (active)
CSc1n[nH]c(-c2ccco2)n1,-7.2% (inactive),–
CC(C)=CCN1CCN(CCCc2ccccc2)CC1CCO (stereo not drawn),2.17% (inactive),–
COc1ccccc1C(=O)NC(CCSC)C(=O)N1CCN(C/C=C/c2ccccc2)CC1 (stereo not drawn),–,20.6 µM (active)
CC(NC(=O)COc1ccccc1)C(=O)NC1=NCCS1 (stereo not drawn),–,inactive
COc1ccc(N(CC(=O)N/N=C/c2cccc3c2OCCO3)S(=O)(=O)c2ccc(NC(C)=O)cc2)cc1,-22.6% (inactive),–
O=S(=O)(c1ccccc1)N1CN(Cc2ccc(F)cc2)c2nc3ccccc3nc21,-29.9% (inactive),–
O=c1cc(CN2CCN(S(=O)(=O)/C=C/c3ccccc3)CC2)c2ccc(O)cc2o1,–,20.6 µM (active)
CN(C(=O)c1cccc(OC2CCN(S(=O)(=O)N(C)C)CC2)c1)C1CCOC1 (stereo not drawn),25.1% (inactive),–
Cc1ccc(N2CC(C(=O)N3CCC4(CC3)CC(=O)c3ccccc3O4)CC2=O)cc1C (stereo not drawn),–,14.6 µM (active)
COc1cc(Cl)c(C)cc1Nc1nnc(-n2nc(C)cc2C)c2ccccc12,-24% (inactive),–
CCCc1nn2c(=O)cc(CSCC(=O)Nc3cccc(C)c3)nc2s1,18.6% (inactive),–
CC(C)(C)C(=O)OCc1nc(-c2ccc(O)c(O)c2)cs1,–,20.6 µM (active)
CNC(=O)c1nnc(Cc2ccc(Cl)cc2)o1,-2.66% (inactive),–
CCOc1ccc(/C=N/NC(=O)CSc2ccccn2)cc1O,-21% (inactive),–
COc1cccc(C(C(=O)NC2CCCC2)N(C(=O)c2ccco2)c2cccc(C(C)=O)c2)c1OC (stereo not drawn),-19.3% (inactive),–
N#Cc1nc(COc2ccc(Cl)cc2)oc1N1CCCC1,-27.1% (inactive),–
CC(CCN1CCN=C1N(C)C)c1ccccc1 (stereo not drawn),-10.3% (inactive),–
COc1ccc(CN2CC(C(=O)NCCc3ccc(Cl)cc3)CC2=O)cc1 (stereo not drawn),6.36% (inactive),–
C[C@@H]1CCCCO[C@H](CN(C)Cc2ccccc2)[C@@H](C)CN([C@H](C)CO)C(=O)c2cc(NS(=O)(=O)c3ccc(Cl)cc3)ccc2O1,–,16.4 µM (active)

SMILES,"activity change, negative = growth inhibition",Potency
COc1ccc(NC(=O)N(C)C[C@H]2Oc3ncc(C#C[C@@H](C)O)cc3C(=O)N([C@H](C)CO)C[C@H]2C)cc1,5.91% (inactive),–
COc1ccc(CNC(=O)CCCn2nc(C)c([N+](=O)[O-])c2C)cc1,-22% (inactive),–
CN1CCN(c2ccc(NC(=O)c3ccccc3)cc2)CC1,28.4% (inactive),–
COc1cc(OC)cc(C(=O)Nc2ccc(S(=O)(=O)Nc3cc(C)on3)cc2)c1,-10.8% (inactive),–
Cc1nn(CCOc2ccccc2)c(=O)n1-c1ccccc1F,3.28% (inactive),–
COc1cc(-c2noc(-c3ccc(N4CCCC4)c([N+](=O)[O-])c3)n2)cc(OC)c1OC,-8.7% (inactive),–
CCc1ccccc1NC(=O)CN1CCN(C(=O)c2cc(C3CC3)nn2-c2ccccc2)CC1,–,23.1 µM (active)
O=C(NCc1cccnc1)Nc1ccccc1F,-1.9% (inactive),–
CCOCc1nnc(NC(=O)CSc2ccc(C)cc2)s1,-19.2% (inactive),–
CNC[C@@H]1Oc2c(NS(C)(=O)=O)cccc2C(=O)N([C@@H](C)CO)C[C@H]1C,-0.631% (inactive),–
COC(=O)CCSc1nccn1Cc1ccccc1,3.41% (inactive),–
CCCn1nc(C(=O)NNC(=O)CCOc2ccccc2OCC)c2ccccc2c1=O,-17.3% (inactive),–
O=C1N/C(=N\N=C\c2ccco2)SC1Cc1ccc(F)cc1 (stereo not drawn),-17.3% (inactive),–
O=C1c2cccc3cccc(c23)C(=O)N1c1cccc(O)c1,-6.3% (inactive),–
Cc1ccc(C)c(NC(=O)C(c2ccccc2)N2CCN(CC(=O)NC3CC3)CC2)c1 (stereo not drawn),1.95% (inactive),–
Cn1nccc1NC(=O)CC(CC(=O)O)c1ccccc1 (stereo not drawn),2.44% (inactive),–
Cc1cc(=O)n2nc(N3CCC(C(=O)Nc4c(F)c(F)c(F)c(F)c4F)CC3)sc2n1,7.4% (inactive),–
C=CCn1nc(C(=O)OCC)cc1-c1sc(NC(=O)c2ccccc2)nc1C,–,20.6 µM (active)
Cc1ccccc1OCc1nc2c3cnn(-c4ccccc4F)c3ncn2n1,-20.3% (inactive),–
CCOC(=O)C(CO)NC(=O)C1(NC(C)=O)CCCC1 (stereo not drawn) (Ac-[Ac5c]-[ξS]-OEt),18.1% (inactive),–
COc1cccc2c1CCC(NC(C)=O)C2=O (stereo not drawn),-4.13% (inactive),–
CCCCN(C)CCNC(=O)CSCc1ccc(C)cc1,13.4% (inactive),–

SMILES,"activity change, negative = growth inhibition",Potency
COCCNc1nc(N)c([N+](=O)[O-])c(N2CCCCCC2)n1,-19.5% (inactive),–
COc1ccc(NC(=O)CS(=O)(=O)c2ccccc2)cc1,9.07% (inactive),–
c1nc(COc2nsnc2N2CCOCC2)cs1,-13.8% (inactive),–
CN(C(=O)COC(=O)Cc1ccccc1[N+](=O)[O-])C1CCS(=O)(=O)C1 (stereo not drawn),-9.32% (inactive),–
O=c1cnnc(Nc2ccccc2)[nH]1,0.313% (inactive),–
Cc1ccc(NC(=O)CN2C(=O)NC(C)(c3ccc(Cl)cc3)C2=O)c(Br)c1 (stereo not drawn),-22.8% (inactive),–
COc1ccc(OC)c(CNC(=O)Cn2nc(C)c3c(C)n(-c4ccc(C)cc4)nc3c2=O)c1,–,16.4 µM (active)
COC(=O)C1C(=O)CC(C)(O)C(C(=O)OC)C1c1ccc2c(c1)OCO2 (stereo not drawn),-0.751% (inactive),–
CCc1nc(Nc2ccc3nccnc3c2)c2oc3ccccc3c2n1,–,2.31 µM (active)
O=C(c1cccc(N2CCCC2=O)c1)N1CCOCC1,-0.431% (inactive),–
COC(=O)C[n+]1cccc2ccccc21,-21.6% (inactive),–
CCC(=O)Nc1ccc(C(=O)N2CCN(C(=O)c3ccco3)CC2)cc1,-8.96% (inactive),–
Cn1nnnc1SCCNCc1ccc(Cl)c(Cl)c1,-6.41% (inactive),–
Nc1cc(N2CCCCCC2)c2nonc2c1[N+](=O)[O-],-25.5% (inactive),–
CCOC(=O)c1nc(C)n(-c2ccc(Cl)cc2Cl)n1,-12.1% (inactive),–
C=CCNC(=O)C12CC3CC(C1)CC(C(=O)NCC=C)(C3)C2,-12.6% (inactive),–
O=C(Nc1ccc(NC(=O)c2ccccc2F)cc1)c1ccccc1F,-0.0635% (inactive),–
CCOc1ccc(NC(=O)CC2C(=O)N(c3ccccc3)C(=O)N2CCOC)cc1 (stereo not drawn),0.538% (inactive),–
O=C(CSc1nnc(-c2ccccn2)n1-c1ccccc1)Nc1ccc2c(c1)OCO2,-6.15% (inactive),–
COCCn1cnc2c1c(=O)n(Cc1ccc(Br)cc1)c(=O)n2Cc1ccccc1,-5.41% (inactive),–
COc1ccc(CC2(CO)CCN(Cc3cnn(C)c3)CC2)cc1,-2.37% (inactive),–
COc1ccc(NC(=O)CCc2nnc3n(CC(C)C)c(=O)c4ccccc4n23)cc1OC,-22.6% (inactive),–

SMILES,"activity change, negative = growth inhibition",Potency
Cc1ccc(S(=O)(=O)n2nc(OC(=O)C(C)(C)C)cc2N)cc1,-29.9% (inactive),–
COc1cc(CCC(=O)Nc2ccncc2Cl)cc(OC)c1OC,-14.5% (inactive),–
CCc1ccc(S(=O)(=O)c2nnn3c2nc(NCc2ccccc2OC)c2cc(Cl)ccc23)cc1,-12.5% (inactive),–
COc1ccccc1OCCn1c(SCC(N)=O)nc2ccccc21,-6.59% (inactive),–
Cc1cc(C)cc(NC(=O)C2CCCN(S(=O)(=O)c3ccc4[nH]c(=O)ccc4c3)C2)c1 (stereo not drawn),-5.14% (inactive),–
Cc1cccc(N2CCN(C(=O)CCn3c(=O)c4cccn4c4cccnc43)CC2C)c1 (stereo not drawn),–,3.66 µM (active)
O=C(N/N=C/c1ccoc1)c1ccc(Cl)cc1Cl,13.7% (inactive),–
Cc1ccc(C(=O)N2CC(=O)Nc3ccccc32)o1,0.857% (inactive),–
CC(OC(=O)c1ccc(Cl)cc1O)C(=O)NCCC1=CCCCC1 (stereo not drawn),-14% (inactive),–
CC(=O)OCC(=O)C1CCC2C3CCC4=CC(=O)CC[C@@]4(C)C3CC[C@]12C (stereo partly drawn),-25.1% (inactive),–
COc1cc(NC(=O)CSC(=S)N2CCCC2)c(OC)cc1Cl,–,14.6 µM (active)
O=C(CN1CCN(Cc2ccccc2)CC1)NC(c1ccccc1)c1ccccc1,–,23.1 µM (active)
CCC(C)(C)NC(=O)C1c2ccccc2Oc2ccccc21,-10.4% (inactive),–
COc1cc(/C=C(\C#N)C(=O)Nc2ccc3ccccc3c2)c([N+](=O)[O-])cc1OC,-10.2% (inactive),–
Cc1cccc(-n2c(SCC(=O)Nc3cccc(S(=O)(=O)NC4=NCCCCC4)c3)nc3ccccc3c2=O)c1C,–,16.4 µM (active)
C=O,1.38% (inactive),–
CCOC(=O)CSc1nnc(CNc2ccc(F)cc2)o1,-5.09% (inactive),–
CCOc1ccc(-n2c(C)nc3c(cnn3-c3ccc(C)cc3)c2=O)cc1,–,5.8 µM (active)
CC1CCN(C(=O)CSc2nnc(-c3ccco3)n2N)CC1,2.17% (inactive),–
CC(C)(C)c1cc(NC(=O)NN2CCOCC2)nn1-c1c(Cl)cc(Cl)cc1Cl,–,14.6 µM (active)
CCOc1ccc(NC(=O)CSc2c3c(nc4ccccc24)CCCC3)cc1,–,16.4 µM (active)
Cc1oc2nc(SCC(=O)NCc3cccnc3)nc(N)c2c1C,0.424% (inactive),–

SMILES,"activity change, negative = growth inhibition",Potency
Cc1nc2ccc(NC(=S)N3CCC(C)CC3)cc2nc1C,-18.5% (inactive),–
CCOC(=O)CC1=CC(=O)Nc2ccccc2N1,-11.6% (inactive),–
Cc1nn(-c2ccccc2)c(C)c1NC(=O)COc1ccc(Cl)cc1Cl,–,9.2 µM (active)
CC(=O)NC(CC(=O)Nc1nc(-c2ccccc2)c(C(C)=O)s1)c1ccccc1 (stereo not drawn),-17.4% (inactive),–
O=C(CNS(=O)(=O)c1ccc(Br)s1)NCc1ccc2c(c1)OCO2,-10.7% (inactive),–
Cn1c(N)c(C(=O)COC(=O)/C=C/c2cccc(C(F)(F)F)c2)c(=O)n(C)c1=O,-25.4% (inactive),–
C/C(CC(=O)NCc1ccc(Cl)cc1)=N\NC(=O)COc1ccc(C)cc1Br,–,3.26 µM (active)
Cc1nc2nc3c(cn2n1)C(=O)CC(c1ccccc1)C3 (stereo not drawn),-25.6% (inactive),–
CC(=O)N1CCCc2cc(S(=O)(=O)Nc3ccc(Cl)cc3F)ccc21,–,23.1 µM (active)
CCN(CC)Cc1c(C(=O)OC)nnn1-c1nonc1N,-9.48% (inactive),–
Cc1nc(C)c(C(=O)Nc2ccc(C)c(F)c2)o1,-0.916% (inactive),–
CC(=O)NC1C(Oc2ccc(C=O)cc2)OC(COC(C)=O)C(OC(C)=O)C1OC(C)=O (stereo not drawn),10.4% (inactive),–
O=C(Nc1cccn(Cc2c(Cl)cccc2Cl)c1=O)c1ccc(Cl)cc1,-16.9% (inactive),–
COCCNC(=O)c1ccc(Cn2c(SCC(=O)NCC3CCCO3)nc3ccc(Br)cc3c2=O)cc1 (stereo not drawn),2.84% (inactive),–
Cc1ccc2c(O)c(Cc3ccccc3)c(=O)[nH]c2n1,-11.8% (inactive),–
CC1CCCCN1S(=O)(=O)c1ccc(C(=O)Nc2nnc(-c3cccs3)o2)cc1 (stereo not drawn),–,5.8 µM (active)
COc1ccc(CCNC(=O)c2ccc3c(c2)sc2nc(-c4ccc(C)cc4)cn23)cc1OC,–,5.17 µM (active)
COc1ccc(NC(=O)CCn2ccnc2)c(OC)c1,-19.5% (inactive),–
COc1ccc(COC(=O)NC(C(=O)O)c2ccccc2)cc1 (stereo not drawn),-15.9% (inactive),–
O=C(Nc1cccc2ccccc12)NC1CC1,–,inactive

# Source: PubChem BioAssay AID686978 (National Center for Advancing Translational Sciences (NCATS), 2013)
